The supplement of paper PMC11732987, “Enantioselective OTUD7B fragment discovery through chemoproteomics screening and high-throughput optimisation” (Communications Chemistry, 2025)

Experiments:
Test in all cases: log2 ratio of Biotin-Ahx-Ub-VS probe labelling (fragment/DMSO); higher = less target engagement (more negative = stronger competition), active = hit call of the paper (q ≤ 0.05, log2 ratio ≤ -1)
Conditions in all cases: compound concentration: 200 uM; treatment time: 3 h
ALG13 = molecular target: T1, ALG13 (UniProt Q9NP73)
T1 sequence (whole entry): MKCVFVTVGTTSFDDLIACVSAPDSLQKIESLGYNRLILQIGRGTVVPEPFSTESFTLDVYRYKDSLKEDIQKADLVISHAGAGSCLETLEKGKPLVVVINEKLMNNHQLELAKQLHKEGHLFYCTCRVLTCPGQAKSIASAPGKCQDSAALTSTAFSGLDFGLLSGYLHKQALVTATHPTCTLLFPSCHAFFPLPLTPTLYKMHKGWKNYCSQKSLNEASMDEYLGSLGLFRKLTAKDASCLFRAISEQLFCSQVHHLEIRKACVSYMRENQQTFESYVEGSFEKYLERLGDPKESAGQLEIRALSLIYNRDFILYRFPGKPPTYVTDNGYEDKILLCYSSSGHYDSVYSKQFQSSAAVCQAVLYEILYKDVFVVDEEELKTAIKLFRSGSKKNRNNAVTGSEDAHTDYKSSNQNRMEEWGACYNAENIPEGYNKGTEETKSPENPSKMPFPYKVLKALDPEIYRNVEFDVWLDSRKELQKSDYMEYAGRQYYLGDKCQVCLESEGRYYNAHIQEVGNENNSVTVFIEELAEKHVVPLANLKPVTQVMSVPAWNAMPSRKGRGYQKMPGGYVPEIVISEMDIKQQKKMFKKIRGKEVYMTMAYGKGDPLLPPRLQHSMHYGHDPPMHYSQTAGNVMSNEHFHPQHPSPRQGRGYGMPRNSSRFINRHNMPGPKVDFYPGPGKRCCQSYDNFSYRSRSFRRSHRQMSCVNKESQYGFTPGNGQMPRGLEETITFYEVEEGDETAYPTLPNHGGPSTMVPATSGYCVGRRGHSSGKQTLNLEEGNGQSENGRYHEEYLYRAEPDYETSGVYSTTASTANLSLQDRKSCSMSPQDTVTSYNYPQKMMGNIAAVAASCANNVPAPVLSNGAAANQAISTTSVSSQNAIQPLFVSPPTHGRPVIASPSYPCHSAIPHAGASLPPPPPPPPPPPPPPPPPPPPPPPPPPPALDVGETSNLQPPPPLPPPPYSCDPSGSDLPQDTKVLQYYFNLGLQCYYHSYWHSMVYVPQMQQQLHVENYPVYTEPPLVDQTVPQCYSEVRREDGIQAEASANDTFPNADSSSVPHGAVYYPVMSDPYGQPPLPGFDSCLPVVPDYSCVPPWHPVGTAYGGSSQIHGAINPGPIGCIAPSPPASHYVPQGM
Method in brief: (§1)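 HEK293T lysate (495 µg per sample, in Tris/CHAPS/IGEPAL buffer with protease inhibitors) was exposed in triplicate for 3 h to fragment at 200 µM or to vehicle, then to Biotin-Ahx-Ub-VS at 0.5 µM final for 1 h. Labelled DUBs were enriched on NeutrAvidin, digested with LysC and trypsin, and analysed by diaPASEF LC-MS/MS. Spectronaut label-free quantities were normalised to the global median, and values are average log2 ratios of fragment over vehicle from an unpaired t-test. Only proteins with ≥2 unique peptides were used.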

ATXN3 = ATXN3 (UniProt P54252)
ATXN3, sequence (P54252 whole entry): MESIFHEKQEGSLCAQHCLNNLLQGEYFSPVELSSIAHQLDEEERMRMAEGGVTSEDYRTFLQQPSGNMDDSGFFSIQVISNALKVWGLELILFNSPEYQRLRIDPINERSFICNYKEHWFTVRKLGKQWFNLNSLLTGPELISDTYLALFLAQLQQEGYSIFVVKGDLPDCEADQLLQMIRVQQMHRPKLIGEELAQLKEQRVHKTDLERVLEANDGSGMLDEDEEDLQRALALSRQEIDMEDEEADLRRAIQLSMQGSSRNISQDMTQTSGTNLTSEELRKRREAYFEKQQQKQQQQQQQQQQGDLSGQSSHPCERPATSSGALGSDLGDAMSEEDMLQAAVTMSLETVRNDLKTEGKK
Method in brief: as §1

BAP1 = molecular target: T2, BAP1 (UniProt Q92560)
T2 sequence (whole entry): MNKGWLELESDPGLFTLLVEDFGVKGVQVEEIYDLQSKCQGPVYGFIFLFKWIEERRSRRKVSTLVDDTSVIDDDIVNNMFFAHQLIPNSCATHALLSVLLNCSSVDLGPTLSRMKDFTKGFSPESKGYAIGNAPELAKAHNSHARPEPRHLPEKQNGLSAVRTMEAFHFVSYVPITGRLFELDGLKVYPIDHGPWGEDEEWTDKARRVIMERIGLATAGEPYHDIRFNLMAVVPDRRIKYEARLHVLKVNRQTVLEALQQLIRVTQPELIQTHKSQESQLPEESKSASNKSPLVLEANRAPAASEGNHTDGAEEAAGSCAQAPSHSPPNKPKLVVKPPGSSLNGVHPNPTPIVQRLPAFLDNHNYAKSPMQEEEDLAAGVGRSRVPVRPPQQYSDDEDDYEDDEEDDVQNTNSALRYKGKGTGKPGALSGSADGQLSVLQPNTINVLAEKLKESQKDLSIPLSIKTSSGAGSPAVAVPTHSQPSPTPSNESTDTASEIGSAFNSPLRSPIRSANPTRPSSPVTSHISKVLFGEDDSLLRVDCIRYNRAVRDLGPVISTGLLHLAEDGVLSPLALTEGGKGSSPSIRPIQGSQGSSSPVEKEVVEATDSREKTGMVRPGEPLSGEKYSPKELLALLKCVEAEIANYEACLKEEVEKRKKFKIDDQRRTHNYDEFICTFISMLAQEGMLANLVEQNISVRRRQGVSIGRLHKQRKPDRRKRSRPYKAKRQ
Method in brief: as §1

EIF3F = EIF3F (UniProt O00303)
EIF3F, sequence (O00303 whole entry): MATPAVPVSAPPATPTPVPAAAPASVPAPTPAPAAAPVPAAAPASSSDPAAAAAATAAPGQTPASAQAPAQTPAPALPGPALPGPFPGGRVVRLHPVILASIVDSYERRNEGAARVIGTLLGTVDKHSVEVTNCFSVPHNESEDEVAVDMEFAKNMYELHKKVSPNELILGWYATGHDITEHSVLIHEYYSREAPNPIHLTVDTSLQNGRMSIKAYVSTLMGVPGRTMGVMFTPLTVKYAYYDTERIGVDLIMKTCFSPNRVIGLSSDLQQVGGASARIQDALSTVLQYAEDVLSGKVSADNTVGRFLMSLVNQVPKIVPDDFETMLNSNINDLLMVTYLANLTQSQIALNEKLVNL
Method in brief: as §1

EIF3H = EIF3H (UniProt O15372)
EIF3H, sequence (O15372 whole entry): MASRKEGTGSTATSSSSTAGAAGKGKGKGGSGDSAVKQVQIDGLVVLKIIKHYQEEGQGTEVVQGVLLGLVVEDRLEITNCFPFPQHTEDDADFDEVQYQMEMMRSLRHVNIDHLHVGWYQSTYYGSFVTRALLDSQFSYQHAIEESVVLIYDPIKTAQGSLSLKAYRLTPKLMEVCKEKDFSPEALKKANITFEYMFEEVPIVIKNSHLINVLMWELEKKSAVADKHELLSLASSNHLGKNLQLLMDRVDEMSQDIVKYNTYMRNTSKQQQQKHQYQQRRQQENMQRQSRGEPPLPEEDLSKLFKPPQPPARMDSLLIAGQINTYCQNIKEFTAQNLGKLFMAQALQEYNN
Method in brief: as §1

FAM105A = molecular target: T3, FAM105A (UniProt Q9NUU6)
T3 sequence (whole entry): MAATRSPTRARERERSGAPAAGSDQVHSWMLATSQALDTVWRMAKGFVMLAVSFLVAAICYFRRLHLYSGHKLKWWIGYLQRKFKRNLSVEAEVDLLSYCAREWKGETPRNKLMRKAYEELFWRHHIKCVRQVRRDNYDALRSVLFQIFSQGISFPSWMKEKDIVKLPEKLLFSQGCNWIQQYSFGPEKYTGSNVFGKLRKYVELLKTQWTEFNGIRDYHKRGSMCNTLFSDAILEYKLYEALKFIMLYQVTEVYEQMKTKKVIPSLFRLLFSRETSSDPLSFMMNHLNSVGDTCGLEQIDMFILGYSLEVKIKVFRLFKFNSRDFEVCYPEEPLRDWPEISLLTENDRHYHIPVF
Method in brief: as §1

OTUB1 = OTUB1 (UniProt Q96FW1)
OTUB1, sequence (Q96FW1 whole entry): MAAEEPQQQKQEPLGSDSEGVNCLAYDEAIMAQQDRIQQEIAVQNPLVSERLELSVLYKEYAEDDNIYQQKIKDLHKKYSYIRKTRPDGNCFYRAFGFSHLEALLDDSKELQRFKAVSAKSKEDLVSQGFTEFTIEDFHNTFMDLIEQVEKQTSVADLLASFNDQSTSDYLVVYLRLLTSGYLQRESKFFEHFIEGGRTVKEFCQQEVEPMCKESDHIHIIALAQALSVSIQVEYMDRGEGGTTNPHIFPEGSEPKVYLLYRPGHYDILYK
Method in brief: as §1

OTUD4 = molecular target: T4, OTUD4 (UniProt Q01804)
T4 sequence (whole entry): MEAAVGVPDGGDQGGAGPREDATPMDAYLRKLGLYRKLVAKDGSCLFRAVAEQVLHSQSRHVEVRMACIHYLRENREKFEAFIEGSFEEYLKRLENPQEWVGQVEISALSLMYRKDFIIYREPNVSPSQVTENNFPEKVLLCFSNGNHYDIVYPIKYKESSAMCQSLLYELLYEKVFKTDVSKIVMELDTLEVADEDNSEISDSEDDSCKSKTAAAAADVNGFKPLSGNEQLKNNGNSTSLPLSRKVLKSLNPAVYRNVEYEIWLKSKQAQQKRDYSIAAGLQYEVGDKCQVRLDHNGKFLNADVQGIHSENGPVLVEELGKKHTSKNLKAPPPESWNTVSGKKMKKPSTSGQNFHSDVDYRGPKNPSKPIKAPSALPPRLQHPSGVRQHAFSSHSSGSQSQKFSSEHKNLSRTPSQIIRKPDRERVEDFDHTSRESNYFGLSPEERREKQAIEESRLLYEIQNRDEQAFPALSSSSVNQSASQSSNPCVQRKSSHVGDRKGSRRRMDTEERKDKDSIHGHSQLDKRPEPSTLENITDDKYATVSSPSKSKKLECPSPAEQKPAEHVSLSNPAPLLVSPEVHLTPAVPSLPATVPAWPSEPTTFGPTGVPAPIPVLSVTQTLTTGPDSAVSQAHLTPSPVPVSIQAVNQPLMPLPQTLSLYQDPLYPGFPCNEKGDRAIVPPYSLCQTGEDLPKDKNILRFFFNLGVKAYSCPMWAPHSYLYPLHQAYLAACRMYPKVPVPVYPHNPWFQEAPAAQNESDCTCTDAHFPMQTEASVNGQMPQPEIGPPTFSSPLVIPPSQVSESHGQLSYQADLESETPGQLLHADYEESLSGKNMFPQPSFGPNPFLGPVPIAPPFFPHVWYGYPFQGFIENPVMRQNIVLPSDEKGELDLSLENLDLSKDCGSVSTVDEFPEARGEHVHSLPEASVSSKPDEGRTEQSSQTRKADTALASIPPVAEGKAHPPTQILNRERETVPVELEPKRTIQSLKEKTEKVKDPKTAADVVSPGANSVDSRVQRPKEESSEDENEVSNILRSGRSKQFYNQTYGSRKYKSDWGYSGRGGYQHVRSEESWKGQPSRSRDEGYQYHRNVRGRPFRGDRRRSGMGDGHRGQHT
Method in brief: as §1

OTUD5 = molecular target: T5, OTUD5 (UniProt Q96G74)
T5 sequence (whole entry): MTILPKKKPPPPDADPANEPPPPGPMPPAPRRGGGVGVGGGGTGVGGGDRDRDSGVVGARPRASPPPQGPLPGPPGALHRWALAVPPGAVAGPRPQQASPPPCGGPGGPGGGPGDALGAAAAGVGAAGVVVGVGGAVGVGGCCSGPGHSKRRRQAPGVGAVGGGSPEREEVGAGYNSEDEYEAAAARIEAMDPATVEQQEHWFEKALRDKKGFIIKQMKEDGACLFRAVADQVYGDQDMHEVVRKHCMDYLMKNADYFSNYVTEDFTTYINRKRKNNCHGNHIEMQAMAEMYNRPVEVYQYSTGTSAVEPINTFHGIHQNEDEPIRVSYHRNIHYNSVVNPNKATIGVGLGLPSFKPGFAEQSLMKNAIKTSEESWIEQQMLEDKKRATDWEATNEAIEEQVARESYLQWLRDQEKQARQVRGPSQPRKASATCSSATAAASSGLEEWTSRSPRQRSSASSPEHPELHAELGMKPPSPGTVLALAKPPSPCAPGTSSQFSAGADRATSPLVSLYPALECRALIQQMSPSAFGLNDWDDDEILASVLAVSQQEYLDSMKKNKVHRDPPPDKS
Method in brief: as §1

Measured: log2 ratio of Biotin-Ahx-Ub-VS probe labelling

COc1ccc(CN(C)C(=O)CCl)cc1
active: BAP1 -1.65
inactive: ALG13 -0.466 | ATXN3 -0.667 | EIF3F -0.171 | EIF3H 0.0709 | FAM105A 0.32 | OTUB1 -0.0239 | OTUD4 -0.413 | OTUD5 -0.536
